Laboratory results reported in publication PMC7862700, “An all-to-all approach to the identification of sequence-specific readers for epigenetic DNA modifications on cytosine”.

Assays:
Test in all cases: DAPPL (digital affinity profiling via proximity ligation, sequencing); 10 mM Tris-HCl pH 7.5, 50 mM NaCl, 1 mM DTT, 4% glycerol, room temperature, 30 min; GST-TFs on glutathione beads, 16-mer random dsDNA library, 0.1% formaldehyde crosslink after washing; high values mean tight binding
FEV = target: T1, FEV (Homo sapiens, UniProt Q99581 1-238); settings: protein: recombinant; tags: N-terminal GST; dsDNA, one strand shown
T1 sequence: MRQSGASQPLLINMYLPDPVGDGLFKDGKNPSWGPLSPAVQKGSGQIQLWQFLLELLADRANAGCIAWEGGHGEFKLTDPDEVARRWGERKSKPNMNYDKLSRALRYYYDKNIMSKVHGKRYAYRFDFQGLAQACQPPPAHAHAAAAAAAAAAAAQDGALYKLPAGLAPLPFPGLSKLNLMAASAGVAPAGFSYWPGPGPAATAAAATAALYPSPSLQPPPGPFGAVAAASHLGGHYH
In short: (§1)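 Sequencing on an Illumina NextSeq500 followed washing, crosslinking with 0.1% formaldehyde, proximity ligation (BsaI/T4 ligase, 1 h, 37 °C) and PCR amplification of pools that had been incubated for 30 min at room temperature with 200 nmole of a random double-stranded 16-mer DNA library in Tris/NaCl/DTT/glycerol buffer. Each pool held DNA-barcoded human transcription factors, expressed in yeast as GST fusions and captured on glutathione beads, plus a tag-only sample. Binding signal is a hexamer's read frequency for a factor divided by its frequency in the tag-only sample.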

ETV5 = ETV5 (Homo sapiens, UniProt P41161 1-510); settings: protein: recombinant; tags: N-terminal GST; dsDNA, one strand shown
In short: as §1

HSF1 = HSF1 (Homo sapiens, UniProt Q00613 1-529); settings: protein: recombinant; tags: N-terminal GST; chain copies: 3; dsDNA, one strand shown
In short: as §1

SPIC = target: T2, SPIC (Homo sapiens, UniProt Q8N5J4 1-248); settings: protein: recombinant; tags: N-terminal GST; dsDNA, one strand shown
T2 sequence: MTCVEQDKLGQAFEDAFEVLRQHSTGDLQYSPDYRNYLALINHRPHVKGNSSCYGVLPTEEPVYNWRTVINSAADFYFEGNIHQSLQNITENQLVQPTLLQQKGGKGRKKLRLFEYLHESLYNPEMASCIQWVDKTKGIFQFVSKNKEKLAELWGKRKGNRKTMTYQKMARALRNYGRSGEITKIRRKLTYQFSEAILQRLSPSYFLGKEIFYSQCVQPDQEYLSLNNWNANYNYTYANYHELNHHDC
In short: as §1

ELF4 = ELF4 (Homo sapiens, UniProt Q99607 1-663); settings: protein: recombinant; tags: N-terminal GST; dsDNA, one strand shown
In short: as §1

ELK4 = target: T3, ELK4 (Homo sapiens, UniProt P28324-2 1-405); settings: protein: recombinant; tags: N-terminal GST; dsDNA, one strand shown
T3 sequence: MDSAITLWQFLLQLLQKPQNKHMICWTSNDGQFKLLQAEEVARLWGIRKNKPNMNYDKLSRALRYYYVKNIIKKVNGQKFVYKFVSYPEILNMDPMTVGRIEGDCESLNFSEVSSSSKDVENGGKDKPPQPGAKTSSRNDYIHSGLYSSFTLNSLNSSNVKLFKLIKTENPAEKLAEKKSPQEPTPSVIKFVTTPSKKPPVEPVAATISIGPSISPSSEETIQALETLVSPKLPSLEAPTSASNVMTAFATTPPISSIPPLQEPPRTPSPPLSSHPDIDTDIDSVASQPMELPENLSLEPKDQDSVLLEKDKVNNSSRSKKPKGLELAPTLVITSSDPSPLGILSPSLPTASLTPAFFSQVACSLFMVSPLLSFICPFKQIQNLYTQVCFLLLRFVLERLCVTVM
In short: as §1

ETV2 = target: T4, ETV2 (Homo sapiens, UniProt O00321 1-342); settings: protein: recombinant; tags: N-terminal GST; dsDNA, one strand shown
T4 sequence: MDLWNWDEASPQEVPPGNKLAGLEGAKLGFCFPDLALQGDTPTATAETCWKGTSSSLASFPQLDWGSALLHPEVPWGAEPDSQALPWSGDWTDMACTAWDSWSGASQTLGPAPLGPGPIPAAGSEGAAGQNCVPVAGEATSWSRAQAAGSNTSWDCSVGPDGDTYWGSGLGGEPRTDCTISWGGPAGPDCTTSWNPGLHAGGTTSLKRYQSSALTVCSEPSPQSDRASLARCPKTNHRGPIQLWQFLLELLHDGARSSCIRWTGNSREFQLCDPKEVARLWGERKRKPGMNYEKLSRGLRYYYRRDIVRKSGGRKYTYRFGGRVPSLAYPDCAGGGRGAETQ
In short: as §1

ELF3 = target: T5, ELF3 (Homo sapiens, UniProt P78545 1-371); settings: protein: recombinant; tags: N-terminal GST; dsDNA, one strand shown
T5 sequence: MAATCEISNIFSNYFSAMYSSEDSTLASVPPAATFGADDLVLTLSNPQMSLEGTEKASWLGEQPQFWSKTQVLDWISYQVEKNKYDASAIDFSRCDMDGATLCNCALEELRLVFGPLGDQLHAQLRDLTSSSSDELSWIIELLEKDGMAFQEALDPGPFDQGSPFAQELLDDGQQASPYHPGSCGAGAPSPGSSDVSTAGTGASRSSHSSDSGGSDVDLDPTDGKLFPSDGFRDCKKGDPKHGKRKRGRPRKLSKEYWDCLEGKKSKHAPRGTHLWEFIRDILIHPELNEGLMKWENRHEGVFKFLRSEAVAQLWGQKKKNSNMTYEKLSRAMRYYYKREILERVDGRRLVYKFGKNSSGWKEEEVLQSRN
In short: as §1

CRX = CRX (Homo sapiens, UniProt O43186 1-299); settings: protein: recombinant; tags: N-terminal GST; dsDNA, one strand shown
In short: as §1

ETV1 = ETV1 (Homo sapiens, UniProt P50549 1-477); settings: protein: recombinant; tags: N-terminal GST; dsDNA, one strand shown
In short: as §1

ERF = target: T6, ERF (Homo sapiens, UniProt P50548 1-548); settings: protein: recombinant; tags: N-terminal GST; dsDNA, one strand shown
T6 sequence: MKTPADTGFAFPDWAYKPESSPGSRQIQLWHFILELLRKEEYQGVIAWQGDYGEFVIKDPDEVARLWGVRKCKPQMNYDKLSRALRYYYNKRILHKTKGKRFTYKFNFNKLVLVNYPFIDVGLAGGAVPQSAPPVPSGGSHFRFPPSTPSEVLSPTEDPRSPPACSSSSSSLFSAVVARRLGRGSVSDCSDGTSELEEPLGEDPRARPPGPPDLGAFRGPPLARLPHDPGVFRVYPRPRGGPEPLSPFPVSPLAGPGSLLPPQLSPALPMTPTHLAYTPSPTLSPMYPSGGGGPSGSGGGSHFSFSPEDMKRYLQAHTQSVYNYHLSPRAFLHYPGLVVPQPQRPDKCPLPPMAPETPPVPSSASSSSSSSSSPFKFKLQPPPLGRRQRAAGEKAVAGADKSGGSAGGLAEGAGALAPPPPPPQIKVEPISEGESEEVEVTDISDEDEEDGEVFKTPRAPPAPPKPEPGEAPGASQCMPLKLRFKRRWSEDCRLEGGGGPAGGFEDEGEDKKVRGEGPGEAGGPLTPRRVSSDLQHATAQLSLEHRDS
In short: as §1

ETV3L = target: T7, ETV3L (Homo sapiens, UniProt Q6ZN32 1-361); settings: protein: recombinant; tags: N-terminal GST; dsDNA, one strand shown
T7 sequence: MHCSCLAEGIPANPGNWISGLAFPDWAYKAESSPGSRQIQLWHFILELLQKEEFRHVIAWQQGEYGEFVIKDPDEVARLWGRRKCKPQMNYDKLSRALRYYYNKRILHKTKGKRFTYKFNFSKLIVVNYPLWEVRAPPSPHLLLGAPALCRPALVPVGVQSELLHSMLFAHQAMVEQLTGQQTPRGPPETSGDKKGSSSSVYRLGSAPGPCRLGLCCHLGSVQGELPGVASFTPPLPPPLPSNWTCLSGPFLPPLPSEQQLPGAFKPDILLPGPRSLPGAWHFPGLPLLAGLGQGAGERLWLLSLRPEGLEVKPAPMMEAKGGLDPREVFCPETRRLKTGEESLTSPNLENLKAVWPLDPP
In short: as §1

ETS2 = target: T8, ETS2 (Homo sapiens, UniProt P15036 1-469); settings: protein: recombinant; tags: N-terminal GST; dsDNA, one strand shown
T8 sequence: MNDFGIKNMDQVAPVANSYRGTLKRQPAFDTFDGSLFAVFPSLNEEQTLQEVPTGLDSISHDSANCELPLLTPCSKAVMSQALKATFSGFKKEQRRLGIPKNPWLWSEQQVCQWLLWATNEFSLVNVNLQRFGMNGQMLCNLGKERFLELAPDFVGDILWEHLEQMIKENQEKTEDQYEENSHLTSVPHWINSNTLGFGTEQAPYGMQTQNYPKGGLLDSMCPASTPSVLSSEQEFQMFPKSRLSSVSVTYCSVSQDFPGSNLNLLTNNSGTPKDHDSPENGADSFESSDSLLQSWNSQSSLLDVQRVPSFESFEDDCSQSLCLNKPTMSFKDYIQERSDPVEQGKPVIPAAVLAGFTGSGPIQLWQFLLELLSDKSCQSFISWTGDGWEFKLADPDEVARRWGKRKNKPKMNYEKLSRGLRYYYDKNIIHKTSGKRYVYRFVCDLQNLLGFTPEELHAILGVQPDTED
In short: as §1

ETV3 = target: T9, ETV3 (Homo sapiens, UniProt P41162-2 1-143); settings: protein: recombinant; tags: N-terminal GST; dsDNA, one strand shown
T9 sequence: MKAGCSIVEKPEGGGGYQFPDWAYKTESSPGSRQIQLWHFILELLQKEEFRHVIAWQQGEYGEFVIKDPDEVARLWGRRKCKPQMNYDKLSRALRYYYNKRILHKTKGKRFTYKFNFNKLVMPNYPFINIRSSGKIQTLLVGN
In short: as §1

ETV7 = target: T10, ETV7 (Homo sapiens, UniProt Q9Y603 1-341); settings: protein: recombinant; tags: N-terminal GST; dsDNA, one strand shown
T10 sequence: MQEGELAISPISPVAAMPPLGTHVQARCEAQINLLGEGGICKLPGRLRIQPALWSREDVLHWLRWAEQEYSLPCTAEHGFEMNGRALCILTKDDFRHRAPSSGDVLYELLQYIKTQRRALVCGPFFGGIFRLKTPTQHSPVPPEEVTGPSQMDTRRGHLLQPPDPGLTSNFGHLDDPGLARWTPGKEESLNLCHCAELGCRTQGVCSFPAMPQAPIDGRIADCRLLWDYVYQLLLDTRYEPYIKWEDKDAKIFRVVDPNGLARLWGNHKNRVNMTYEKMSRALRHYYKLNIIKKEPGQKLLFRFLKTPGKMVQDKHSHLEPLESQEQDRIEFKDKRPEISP
In short: as §1

ELF5 = target: T11, ELF5 (Homo sapiens, UniProt Q9UKW6-2 1-255); settings: protein: recombinant; tags: N-terminal GST; dsDNA, one strand shown
T11 sequence: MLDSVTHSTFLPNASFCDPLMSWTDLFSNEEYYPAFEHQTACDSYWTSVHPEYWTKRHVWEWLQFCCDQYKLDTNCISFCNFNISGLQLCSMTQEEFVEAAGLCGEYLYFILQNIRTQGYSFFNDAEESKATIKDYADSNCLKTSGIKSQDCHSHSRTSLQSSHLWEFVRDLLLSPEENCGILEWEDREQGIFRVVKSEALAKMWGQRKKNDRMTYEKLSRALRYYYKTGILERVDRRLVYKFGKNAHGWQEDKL
In short: as §1

ETV6 = ETV6 (Homo sapiens, UniProt P41212 1-452); settings: protein: recombinant; tags: N-terminal GST; dsDNA, one strand shown
In short: as §1

ELF4, sequence (Q99607 whole entry): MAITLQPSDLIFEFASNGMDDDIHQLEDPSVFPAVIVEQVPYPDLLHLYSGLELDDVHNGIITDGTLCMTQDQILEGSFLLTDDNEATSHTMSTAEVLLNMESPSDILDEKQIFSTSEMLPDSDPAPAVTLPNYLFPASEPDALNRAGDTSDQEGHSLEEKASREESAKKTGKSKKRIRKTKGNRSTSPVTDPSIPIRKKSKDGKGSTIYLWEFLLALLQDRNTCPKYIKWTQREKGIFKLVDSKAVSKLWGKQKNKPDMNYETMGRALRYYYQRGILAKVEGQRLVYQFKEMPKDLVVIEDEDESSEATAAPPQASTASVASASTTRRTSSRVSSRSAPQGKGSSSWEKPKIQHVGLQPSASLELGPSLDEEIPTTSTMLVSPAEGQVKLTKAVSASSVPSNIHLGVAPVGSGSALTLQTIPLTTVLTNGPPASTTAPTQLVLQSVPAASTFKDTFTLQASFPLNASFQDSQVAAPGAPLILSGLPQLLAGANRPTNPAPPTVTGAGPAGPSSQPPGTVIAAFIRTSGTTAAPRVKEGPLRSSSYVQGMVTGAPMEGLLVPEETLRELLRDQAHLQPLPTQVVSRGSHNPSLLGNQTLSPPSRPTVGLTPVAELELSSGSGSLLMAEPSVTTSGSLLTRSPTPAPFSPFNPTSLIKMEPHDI
HSF1, sequence (Q00613 whole entry): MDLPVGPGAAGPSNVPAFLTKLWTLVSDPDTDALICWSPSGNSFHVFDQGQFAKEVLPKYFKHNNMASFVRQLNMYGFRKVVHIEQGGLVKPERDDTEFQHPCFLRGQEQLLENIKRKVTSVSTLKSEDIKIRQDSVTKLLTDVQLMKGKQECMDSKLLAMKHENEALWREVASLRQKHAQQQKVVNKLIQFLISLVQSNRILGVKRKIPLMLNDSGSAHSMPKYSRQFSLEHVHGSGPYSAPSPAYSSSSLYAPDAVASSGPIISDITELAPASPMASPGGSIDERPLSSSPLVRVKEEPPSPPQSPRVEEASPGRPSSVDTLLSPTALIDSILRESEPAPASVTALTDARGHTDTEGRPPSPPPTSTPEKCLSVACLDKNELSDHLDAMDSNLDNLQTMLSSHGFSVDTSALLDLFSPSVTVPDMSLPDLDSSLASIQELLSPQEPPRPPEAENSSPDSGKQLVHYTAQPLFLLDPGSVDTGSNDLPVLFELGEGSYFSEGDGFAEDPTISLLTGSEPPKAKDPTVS
ETV1, sequence (P50549 whole entry): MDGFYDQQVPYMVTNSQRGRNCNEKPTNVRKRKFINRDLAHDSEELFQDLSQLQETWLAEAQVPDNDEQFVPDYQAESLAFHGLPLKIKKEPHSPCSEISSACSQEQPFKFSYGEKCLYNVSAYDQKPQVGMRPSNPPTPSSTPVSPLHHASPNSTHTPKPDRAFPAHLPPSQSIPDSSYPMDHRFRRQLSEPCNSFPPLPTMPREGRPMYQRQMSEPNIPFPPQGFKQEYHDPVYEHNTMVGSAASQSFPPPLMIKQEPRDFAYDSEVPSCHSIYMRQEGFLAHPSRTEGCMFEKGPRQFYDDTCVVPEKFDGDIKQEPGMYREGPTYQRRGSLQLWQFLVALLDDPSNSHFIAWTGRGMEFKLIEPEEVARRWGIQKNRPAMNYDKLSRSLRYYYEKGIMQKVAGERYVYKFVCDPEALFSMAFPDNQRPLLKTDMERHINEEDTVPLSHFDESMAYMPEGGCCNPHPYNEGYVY
ETV5, sequence (P41161 whole entry): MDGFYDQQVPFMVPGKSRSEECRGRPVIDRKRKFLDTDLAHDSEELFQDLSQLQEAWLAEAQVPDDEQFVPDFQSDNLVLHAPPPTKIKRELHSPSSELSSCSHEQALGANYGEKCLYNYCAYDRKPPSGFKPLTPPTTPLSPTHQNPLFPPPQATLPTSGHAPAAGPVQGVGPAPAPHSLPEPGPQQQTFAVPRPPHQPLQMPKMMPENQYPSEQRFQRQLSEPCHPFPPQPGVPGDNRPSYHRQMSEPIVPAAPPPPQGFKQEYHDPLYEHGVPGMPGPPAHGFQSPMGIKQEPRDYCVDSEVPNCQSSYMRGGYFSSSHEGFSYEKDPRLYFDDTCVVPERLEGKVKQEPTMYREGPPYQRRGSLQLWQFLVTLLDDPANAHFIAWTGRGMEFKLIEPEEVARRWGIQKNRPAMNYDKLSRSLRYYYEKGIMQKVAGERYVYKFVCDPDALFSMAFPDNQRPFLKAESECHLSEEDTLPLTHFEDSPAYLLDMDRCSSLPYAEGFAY
CRX, sequence (O43186 whole entry): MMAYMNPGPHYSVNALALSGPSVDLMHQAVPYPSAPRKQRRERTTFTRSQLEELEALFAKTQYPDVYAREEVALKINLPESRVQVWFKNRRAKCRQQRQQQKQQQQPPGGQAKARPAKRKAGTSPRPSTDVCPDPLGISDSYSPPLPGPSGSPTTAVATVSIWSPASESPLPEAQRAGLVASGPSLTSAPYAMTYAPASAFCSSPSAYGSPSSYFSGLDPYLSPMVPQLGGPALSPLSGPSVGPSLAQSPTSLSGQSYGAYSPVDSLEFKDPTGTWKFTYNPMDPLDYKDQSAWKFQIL
ETV6, sequence (P41212 whole entry): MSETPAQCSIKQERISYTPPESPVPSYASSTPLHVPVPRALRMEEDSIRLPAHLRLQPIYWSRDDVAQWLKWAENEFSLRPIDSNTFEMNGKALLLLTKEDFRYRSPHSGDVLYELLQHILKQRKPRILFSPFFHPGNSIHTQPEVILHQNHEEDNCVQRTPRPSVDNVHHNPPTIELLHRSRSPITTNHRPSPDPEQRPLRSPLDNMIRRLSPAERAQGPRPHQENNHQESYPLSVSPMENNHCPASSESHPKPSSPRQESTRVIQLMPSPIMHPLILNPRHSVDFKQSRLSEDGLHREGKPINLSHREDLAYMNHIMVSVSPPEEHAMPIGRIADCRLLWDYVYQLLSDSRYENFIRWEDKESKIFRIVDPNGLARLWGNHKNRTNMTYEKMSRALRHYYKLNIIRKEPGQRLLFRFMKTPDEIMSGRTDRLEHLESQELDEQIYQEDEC

CCGAAG
binding signal (FEV): 1.04 fold enrichment (6-mer frequency, TF over GST control) | binding signal (ETV5): 1.02 fold enrichment (6-mer frequency, TF over GST control) | binding signal (HSF1): 1.35 fold enrichment (6-mer frequency, TF over GST control) | binding signal (SPIC): 1.23 fold enrichment (6-mer frequency, TF over GST control) | binding signal (ELF4): 1.05 fold enrichment (6-mer frequency, TF over GST control) | binding signal (ELK4): 1.2 fold enrichment (6-mer frequency, TF over GST control) | binding signal (ETV2): 1.31 fold enrichment (6-mer frequency, TF over GST control) | binding signal (ELF3): 1.02 fold enrichment (6-mer frequency, TF over GST control) | binding signal (CRX): 1.11 fold enrichment (6-mer frequency, TF over GST control) | binding signal (ETV1): 1.01 fold enrichment (6-mer frequency, TF over GST control) | binding signal (ERF): 1.16 fold enrichment (6-mer frequency, TF over GST control) | binding signal (ETV3L): 1.02 fold enrichment (6-mer frequency, TF over GST control) | binding signal (ETS2): 1.08 fold enrichment (6-mer frequency, TF over GST control) | binding signal (ETV3): 1.02 fold enrichment (6-mer frequency, TF over GST control)

CATTAT
binding signal (FEV): 1.18 fold enrichment (6-mer frequency, TF over GST control) | binding signal (ETV5): 1.09 fold enrichment (6-mer frequency, TF over GST control) | binding signal (HSF1): 1.26 fold enrichment (6-mer frequency, TF over GST control) | binding signal (SPIC): 1.25 fold enrichment (6-mer frequency, TF over GST control) | binding signal (ELF4): 1.21 fold enrichment (6-mer frequency, TF over GST control) | binding signal (ELK4): 1.28 fold enrichment (6-mer frequency, TF over GST control) | binding signal (ETV2): 1.05 fold enrichment (6-mer frequency, TF over GST control) | binding signal (ELF3): 1.33 fold enrichment (6-mer frequency, TF over GST control) | binding signal (CRX): 1.65 fold enrichment (6-mer frequency, TF over GST control) | binding signal (ETV1): 1.32 fold enrichment (6-mer frequency, TF over GST control) | binding signal (ERF): 1.21 fold enrichment (6-mer frequency, TF over GST control) | binding signal (ETV3L): 1.24 fold enrichment (6-mer frequency, TF over GST control) | binding signal (ETS2): 1.21 fold enrichment (6-mer frequency, TF over GST control) | binding signal (ETV7): 1.31 fold enrichment (6-mer frequency, TF over GST control) | binding signal (ELF5): 1.12 fold enrichment (6-mer frequency, TF over GST control) | binding signal (ETV3): 1.15 fold enrichment (6-mer frequency, TF over GST control) | binding signal (ETV6): 1.2 fold enrichment (6-mer frequency, TF over GST control)
